Dicer inh: inhibitors of human Dicer processing of pre-microRNA; Q9UPY3; cat-ELCCA pre-miR-21 Dicer processing, chemiluminescence; hits give high values; z-score at 25 µM; 6% of 47,000 active; in the data active means z-score above about 3, passing the limit was not always enough;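 further: plate controls were vehicle for no effect and no enzyme for full effect; higher signal means more uncleaved substrate so more Dicer inhibition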
Target sequence (Q9UPY3 whole entry, looked up): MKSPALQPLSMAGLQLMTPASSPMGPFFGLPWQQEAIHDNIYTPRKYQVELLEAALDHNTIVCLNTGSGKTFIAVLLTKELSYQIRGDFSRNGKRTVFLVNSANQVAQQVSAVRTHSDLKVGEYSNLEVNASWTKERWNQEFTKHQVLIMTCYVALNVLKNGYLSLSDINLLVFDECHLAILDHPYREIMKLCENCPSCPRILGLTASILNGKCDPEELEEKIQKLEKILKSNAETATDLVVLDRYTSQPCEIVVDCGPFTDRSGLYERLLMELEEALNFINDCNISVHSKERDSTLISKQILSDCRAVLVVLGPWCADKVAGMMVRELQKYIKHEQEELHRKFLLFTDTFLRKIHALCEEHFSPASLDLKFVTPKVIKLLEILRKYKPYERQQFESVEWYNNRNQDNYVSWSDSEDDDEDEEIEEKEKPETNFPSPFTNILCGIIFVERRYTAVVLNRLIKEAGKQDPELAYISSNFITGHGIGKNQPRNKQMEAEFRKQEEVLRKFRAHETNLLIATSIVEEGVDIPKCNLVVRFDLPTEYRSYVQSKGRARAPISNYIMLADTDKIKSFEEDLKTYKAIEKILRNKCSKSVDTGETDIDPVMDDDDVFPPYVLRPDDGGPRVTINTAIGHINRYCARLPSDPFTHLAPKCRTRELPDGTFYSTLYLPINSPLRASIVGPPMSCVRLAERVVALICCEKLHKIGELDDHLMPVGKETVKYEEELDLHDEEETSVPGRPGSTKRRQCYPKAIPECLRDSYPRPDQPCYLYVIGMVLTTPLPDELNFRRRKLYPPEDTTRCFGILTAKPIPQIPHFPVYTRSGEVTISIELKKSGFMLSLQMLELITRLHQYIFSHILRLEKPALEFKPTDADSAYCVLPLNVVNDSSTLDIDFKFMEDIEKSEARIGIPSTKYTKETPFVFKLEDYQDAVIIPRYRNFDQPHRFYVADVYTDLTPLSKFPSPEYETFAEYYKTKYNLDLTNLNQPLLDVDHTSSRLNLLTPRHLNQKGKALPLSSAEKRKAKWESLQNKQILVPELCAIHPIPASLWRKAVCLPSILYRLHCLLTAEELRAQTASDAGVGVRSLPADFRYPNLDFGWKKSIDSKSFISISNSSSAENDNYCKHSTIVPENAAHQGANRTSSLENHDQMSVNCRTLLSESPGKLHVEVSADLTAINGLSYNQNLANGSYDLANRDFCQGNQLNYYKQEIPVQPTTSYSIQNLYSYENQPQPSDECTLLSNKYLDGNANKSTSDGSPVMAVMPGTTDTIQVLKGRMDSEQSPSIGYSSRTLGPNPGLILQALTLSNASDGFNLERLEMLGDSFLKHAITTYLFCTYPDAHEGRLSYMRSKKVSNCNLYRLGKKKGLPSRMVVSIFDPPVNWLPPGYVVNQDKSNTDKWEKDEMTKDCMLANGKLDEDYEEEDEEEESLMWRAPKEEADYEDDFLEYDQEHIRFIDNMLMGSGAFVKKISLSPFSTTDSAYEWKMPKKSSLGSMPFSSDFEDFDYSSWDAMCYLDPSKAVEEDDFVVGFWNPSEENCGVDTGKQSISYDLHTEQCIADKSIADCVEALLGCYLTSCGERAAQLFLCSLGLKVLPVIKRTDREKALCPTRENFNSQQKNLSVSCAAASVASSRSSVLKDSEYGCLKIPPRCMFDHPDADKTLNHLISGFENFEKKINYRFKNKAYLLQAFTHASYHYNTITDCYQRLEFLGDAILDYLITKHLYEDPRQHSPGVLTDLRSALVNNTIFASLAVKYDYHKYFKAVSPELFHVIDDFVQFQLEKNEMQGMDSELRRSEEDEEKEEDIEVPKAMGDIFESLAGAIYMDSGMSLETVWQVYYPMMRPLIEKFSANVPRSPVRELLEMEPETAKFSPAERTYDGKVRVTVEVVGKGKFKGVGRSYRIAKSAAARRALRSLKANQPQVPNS
Numbers without * were called inactive; ! = not active in a repeat. Shown is part of a subset that was picked to be rich in hits.

SMILES	Dicer inh
COc1ccc(OC)c(C2N=C(N)Nc3nc4ccccc4n32)c1 (stereo unspecified)	-1.2
CN(C)C(=S)Nc1cc(Cl)cc(Cl)c1	0.73
Cc1nc2c(=O)n(-c3c(Cl)cccc3Cl)nc(C)c2s1	0.27
Cc1nc2ccccn2c1-c1ccnc(SCC(=O)Nc2ccc(F)cc2)n1	-0.85
O/N=C1\CCCc2[nH]c3ccccc3c21	5.1*
CC(C)(CC(=O)O)CC(=O)Nc1ccc2c(c1)OCCCO2	-0.21
CCCCN1Cc2c(n(Cc3ccccc3)c3cc(-c4ccccc4)nn3c2=O)C1=O	-0.1
CC(C)(C)SCCNC(=O)c1ccco1	0.35
COc1ccc(C2=NN3C(C2)c2cc(Br)ccc2OC3c2ccncc2)cc1 (stereo unspecified)	8.2*
Cc1onc(-c2c(Cl)cccc2Cl)c1NC(=O)NC(=O)c1c(Cl)cccc1Cl	0.74
CCc1cccc(C)c1N=C(C#N)C1=C(O)c2ccccc2C1=O	-1.9
COC(=O)C1=C(C)NC(C)=C(C(=O)OC)C1c1ccccc1[N+](=O)[O-]	11*
CC1(C)Cc2nc3sc4c(NCC5CCCO5)ncnc4c3cc2CO1 (stereo unspecified)	5.7*
S=C(NC1CCCCC1)C(=S)NC1CCCCC1	-1.1
COc1ccc(/C=C/c2nn3c(COc4ccccc4)nnc3s2)cc1	-1.5
CCCC(C(=O)O)N1C(=O)NC2NC(=O)NC21 (stereo unspecified)	3.4*
CCCCN1C(=O)C2(/C(=C(/O)c3ccc4c(c3)CC(C)O4)C(=O)C(=O)N2CCOC)c2ccccc21 (stereo unspecified)	4.9*
COc1ccc2c(c1)-c1c(sn(-c3cc(C)ccc3O)c1=S)C(C)(C)N2	1.9
O=C(CC1(O)C(=O)Nc2ccc(Cl)cc21)c1ccc(Cl)cc1 (stereo unspecified)	-0.72
O=[N+]([O-])c1ccc(/C=C/C2Oc3ccccc3C3CC(c4cccs4)=NN23)o1 (stereo unspecified)	6.5*
CCSCCOC(=O)C1=C(C)NC2=C(C(=O)CC(c3cccs3)C2)C1c1ccc(C)o1 (stereo unspecified)	0.78
Cn1c(=O)c2c(nc(N/N=C/c3ccccc3)n2Cc2ccccc2)n(C)c1=O	1.2
CCOC(=O)/C(=N\Nc1cccc(C)c1)c1csc(N)n1	4*
Cc1[nH]c2ccccc2c(=O)c1CN(C)C	-0.83
COc1cc(C=Nc2ccc(N3N=C(C)CC3=O)cc2)ccc1O	-6.6
SMILES	Dicer inh
Cc1cc(C)c(C#N)c(SC(C(=O)Nc2c(F)cccc2F)c2ccccc2)n1 (stereo unspecified)	-1.5
CC(=O)C(C)(C)OC(=O)NCc1ccccn1	-0.61
O=C(Nc1cnc2ccc(Cl)cn2c1=O)c1ccccc1	-0.13
Cc1ccc2ccc(C(Nc3ccccn3)c3ccc(Cl)cc3)c(O)c2n1 (stereo unspecified)	4.8*
COc1ccc(OC)c(NS(=O)(=O)c2ccc(Br)cc2)c1	6.1
C=CCn1c2ccccc2c2nnc(SCC(=O)Nc3nc(C)c(C(=O)OCC)s3)nc21	4.9*
CCCCCCn1c(C2CC(=O)N(c3ccccc3)C2)nc2ccccc21 (stereo unspecified)	2.2
COC(=O)CCCCCCCC(=O)Nc1cc(C)on1	-0.52
O=C(O)C(Cc1ccc(O)cc1)NC1CCS(=O)(=O)C1 (stereo unspecified)	1.2
CCCOC(=O)C1C2C=CC3(CN(Cc4ccccc4)C(=O)C13)O2 (stereo unspecified)	2.4
Cc1c(S(=O)(=O)c2ccc(Cl)cc2)cnc2cc(C3CC3)nn12	-0.47
O=C(c1nc2nc(-c3ccccc3)cc(C(F)(F)F)n2n1)N1CCOCC1	-0.57
COC(=O)c1cc(-c2ccc(Cl)cc2)nc2ccc(C)cc12	0.1
CSc1nnc2c(n1)OC(c1ccc(N(C)C)cc1)Nc1ccccc1-2 (stereo unspecified)	23
CSC1=C(C#N)C(=O)NC(c2cccc3ccccc23)S1 (stereo unspecified)	0.89
N#Cc1ccc(C2NC(=O)c3ccccc3N2)cc1 (stereo unspecified)	-1.5
CCOC(=O)n1c(=O)oc2ccc(S(=O)(=O)N3CCCCC3)cc21	-0.71
Cc1ccc(C(=O)COC(=O)c2ccc3nc(C)c(C)nc3c2)cc1	-0.11
CC(=O)NC(Nc1ccc(C)cc1)(C(F)(F)F)C(F)(F)F	-0.8
CC(C)C1Oc2ccc(Cl)cc2C2CC(c3ccccc3O)=NN21 (stereo unspecified)	-0.15
O=C(Nc1c(C(=O)c2ccc(F)cc2)oc2ccccc12)c1ccco1	-0.64
CCC(=O)c1cn(CC(=O)N2CCOCC2)c2ccccc12	-0.16
O=C(CC(Sc1ccccc1C(=O)O)c1ccc(F)cc1)c1ccc(F)cc1 (stereo unspecified)	-5.8
O=[N+]([O-])c1cc(C(F)(F)F)ccc1S(=O)(=O)c1ccc(Cl)cc1	2
COC(=O)c1cscc1OS(=O)(=O)c1ccc(Cl)cc1	0.22
SMILES	Dicer inh
COc1ccccc1C1Nc2cccc3cccc(c23)N1	2.2
COc1ccccc1NS(=O)(=O)c1sc2ccc(Cl)cc2c1C	3.3*
COc1ccc(OCC(=O)N(Cc2cccs2)C2CCS(=O)(=O)C2)cc1 (stereo unspecified)	-0.03
CCOC(=O)c1nc(COc2ccccc2Cl)no1	-0.3
O=C(O)C1c2ccccc2-c2ccccc21	-0.59
CC1=CC(C)(C)N(C(=O)NC2CCCCC2)c2ccccc21	0.52

Screening results as filed in PubChem BioAssay.
